Assay outcomes as filed in PubChem BioAssay.
TGFb inhibitor: TGF-b pathway inhibition; HepG2 CAGA-GFP TGF-b/SMAD3 reporter, GFP fluorescence, 18 h; TGF-beta stimulated, 500 pg/mL final; Potency, µM (doses to about 46.1 µM), hits mostly inhibitors; hit rate 1.2% among 410,000; also: nearly all actives have a fitted effect of over 65% in size
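GFP signal (ex488/em500-530) from TGF-beta-stimulated HEPG2 CAGA-GFP cells, 500 pg/mL final, 18 h at 37 degrees C in DMEM plus 1% FBS, normalized to unstimulated and DMSO-stimulated controls.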
HepG2 viability: kills HepG2 cells in TGF-b inhibitor counter-screen | AID 588856 | HepG2 CAGA-GFP viability, ATP luminescence, 18 h | hit rate 0.76% among 410,000 | Potency, µM (series often up to 46.1 µM), hits mostly cytotoxic
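CellTiter-Glo luminescence gave cytotoxicity after 18 hours at 37 degrees C. The cells were HepG2 CAGA-GFP in 1% FBS DMEM, stimulated with 500 pg/mL TGF-beta after compound addition. %Activity was normalised to no-cell wells (complete cell-killing) and DMSO (no toxicity), and curves were fitted and classified.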
HT1080 IDH1KD tx: HT-1080 IDH1 knockdown cell toxicity (counter line); hit rate 2% among 360,000; HT-1080 IDH1 knockdown viability, ATP luminescence, 48 h; AID 686971; Potency, µM (highest dose often 46.1 µM), hits mostly cytotoxic
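Knockdown cells (IDH1KD HT-1080) received compounds 2 h after plating at 750 cells/well and were kept 48 h at 37 °C in 5% FBS RPMI. A CellTiter-Glo luminescence read gave % activity for curve fitting.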
KB-V1 cytotox: KB-V1 MDR subline cytotoxicity | KB-V1 MDR cells viability, CellTiter-Glo, 72 h | Potency, µM (doses to about 46.1 µM), usual class: cytotoxic | hit rate 3.4% among 400,000 | AID 1347076; also: nearly all actives have a fitted effect of over 60% in size
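KB-V1 cells (P-gp-expressing MDR subline of KB-3-1) in phenol-red-free DMEM with 10% FBS were exposed to library compounds over a concentration series for 72 h at 37 degrees C. Viability read by CellTiter-Glo luminescence; concentration-effect curves fitted after normalization.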
HT1080NT lethal: kills 2HG-producing HT-1080-NT fibrosarcoma cells | hit rate 1.6% among 360,000 | Potency, µM (series often up to 46.1 µM), most hits filed as cytotoxic | HT-1080-NT fibrosarcoma viability, CellTiter-Glo ATP luminescence, 48 h;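 also: NT is the 2HG producing partner of a matched IDH1 knockdown line; nearly all actives have a fitted effect of over 55% in size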
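Toxicity toward the 2HG-producing NT line was scored as %Activity, normalised to DMSO and no-cell wells, from CellTiter-Glo luminescence after 48 hours' treatment.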
KB-3-1 tox: kills parental KB-3-1 adenocarcinoma cells; Potency, µM (series often up to 46.1 µM), hits mostly cytotoxic; KB-3-1 viability, CellTiter-Glo ATP luminescence, 72 h; hit rate 1.4% among 400,000; also: nearly all actives have a fitted effect of over 60% in size
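Multi-concentration cytotoxicity screen in KB-3-1 cells grown in DMEM lacking phenol red with 10% FBS. After 72 h at 37 °C with compound, ATP-dependent luminescence was recorded.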
Numbers stand for hits; 0 = inactive; ? = inconclusive; - = no result shown; ! = a repeat was not active; [ ] = dose if it differs, or a comment. The list is not random: actives were taken first. Their share in the collection is about 6.6%. Calls follow the shape of the dose curve; as a rule, active = well fitted curve in the direction sought with a large enough effect; inconclusive = small, poorly fitted or top-dose-only effect, or another doubt; inactive = no such curve, though single readings can be large; an effect the other way counts as inactive or inconclusive.

SMILES | TGFb inhibitor | HepG2 viability | HT1080 IDH1KD tx | KB-V1 cytotox | HT1080NT lethal | KB-3-1 tox
COc1ccc2nc(NC(=O)CSc3nc(C)cc(=O)[nH]3)sc2c1 | 0 | 0 | 0 | 0 | 0 | 0
COc1ccccc1/C=C/C=N\N1CCN(Cc2ccccc2Cl)CC1 | ? | 0 | 0 | 16µM | 0 | 0
CC1c2[nH]c3ccccc3c2CCN1C(=O)Nc1ccccc1 (stereo not given) | 0 | 0 | ? | 8.2µM | ? | ?
CC(NC(=O)c1nn(C)c(=O)c2ccccc12)c1ccccc1 (stereo not given) | 0 | 0 | 0 | 21µM | 0 | 0
CSc1ccc(CN(C)Cc2nc3ccccc3c(=O)[nH]2)cc1 | 0 | 0 | 0 | 21µM | 0 | 0
CCN(CC)CCOC(=O)c1ccc(NC(=O)c2cc3cccc(OC)c3oc2=O)cc1 | 0 | 0 | - | ? | - | 0
Cc1cc(N2CCN(S(=O)(=O)c3ccc(Cl)c(Cl)c3)CC2)c2ccccc2n1 | ? | 0 | ? | ? | ? | 21µM
CCCc1cc(=O)n2c(C(=O)Nc3ccc(OCC)cc3)c(C(=O)Nc3ccc(C)cc3)sc2n1 | 0 | 0 | - | ? | - | 0
CCCOc1ccc(Cn2c(=O)oc3ccc(C)cc32)cc1OC | ? | 0 | 0 | 12µM | 0 | 0
O=C(c1ccc2c(c1)N(Cc1ccccc1)C(=O)c1ccccc1S2(=O)=O)N1CCN(Cc2ccccc2)CC1 | - | 0 | - | - | - | -
Cc1ccc(Cl)cc1N1CCN(C(=O)CCCn2c(=O)[nH]c3ccc(Br)cc3c2=O)CC1 | 11.2µM | 0 | - | ? | - | 0
CCOc1ccc(NC(=O)CCCc2cc(-c3ccc(OCC)cc3)on2)cc1 | 0 | 0 | 0 | 0 | 0 | 0
O=C(/C=C/[C@H]1O[C@@H](n2ccc(=O)[nH]c2=O)[C@H](O)[C@@H]1O)NCCCc1ccccc1 | ? | 0 | 0 | 0 | 0 | 0
O=C(Cc1ccc(S(=O)(=O)N2CCOCC2)s1)Nc1cc(C(F)(F)F)cc(C(F)(F)F)c1 | 17.8µM | 0 | ? | 0 | ? | ?
O=C(N/N=C/C(Br)=C/c1ccccc1)c1n[nH]c2c1CCC2 | 0 | 0 | 7.9µM | 0 | ? | 0
COc1ccc(S(=O)(=O)Nc2cc(C(=O)NC(C)C)ccc2N2CCOCC2)cc1 | 0 | 0 | ? | ? | ? | ?
CCOc1ccc(NC(=O)CC2C(=O)N(c3ccc(C)cc3)C(=O)N2CCC2=CCCCC2)cc1 (stereo not given) | 0 | 0 | - | 0 | - | 0
COC(=O)c1c(SC)nc2ccccc2c1OCc1ccccc1Cl | 0 | 0 | - | 0 | - | 0
CS(=O)(=O)c1ccc(Sc2nc3ccccc3[nH]2)c([N+](=O)[O-])c1 | ? | 0 | 0 | 0 | 0 | ?
Cc1ccc(S(=O)(=O)N(C)CCN(C)c2nc(-c3cccs3)nc3ccccc23)cc1 | - | - | 0 | - | 0 | -
CC(=O)N1CCN(c2csc3ccc(Cl)cc3c2=O)CC1 | 0 | 0 | - | 0 | - | 0
CCCCN(CC)Cc1ccc(CNC(=O)Nc2ccc(F)cc2)o1 | ? | 0 | ? | 0 | 10µM | 0
COc1ccc(NC(=O)C2CC3C=CC2C3)c([N+](=O)[O-])c1 (stereo not given) | 0 | 0 | 0 | 21µM | 0 | 0
CCOC(=O)c1[nH]c(C=O)c(C(=O)OCC)c1C | 0 | 0 | 3.66µM | ? | 1.64µM | 0
Cc1cc2nn(-c3cccc4ccccc34)nc2cc1NC(=O)c1cccs1 | 0 | 0 | 0 | 16µM | 0 | 0
SMILES | TGFb inhibitor | HepG2 viability | HT1080 IDH1KD tx | KB-V1 cytotox | HT1080NT lethal | KB-3-1 tox
CCOc1ccc(NC(=O)C(=O)NCC(c2cccnc2)N2CCc3ccccc32)cc1 (stereo not given) | ? | 0 | - | 18µM | - | ?
COC(=O)c1[nH]c2ccc(C)cc2c1NS(=O)(=O)c1ccc(F)c(C)c1 | 0 | 0 | 0 | ? | 0 | 0
Cc1ccc(C2=Nc3ccccc3N(CC(=O)Nc3ccccc3C)C(=O)C2)cc1C | 0 | 0 | - | 0 | - | 0
O=C(Nc1cccnc1)c1ccc(Oc2ccccc2)cc1 | 0 | 0 | 26µM | 0 | ? | 0
O=C1Nc2ccccc2N(C(=O)c2ccc(-c3ccccc3)cc2)C1c1nc2ccccc2[nH]1 (stereo not given) | - | - | 16µM | ? | ? | ?
COc1ccccc1CNC(=O)CCC1N=C2c3ccccc3N=C(SCC(N)=O)N2C1=O (stereo not given) | 0 | 0 | - | 0 | - | 0
O=C(C1COc2ccccc2O1)N1CCN(c2nc3ccc(F)cc3s2)CC1 (stereo not given) | ? | 0 | - | - | - | -
O=C(c1ccc(S(=O)(=O)N2CCCC2)cc1)N1CCN(Cc2ccc3c(c2)OCO3)CC1 | 0 | 0 | 0 | ? | 0 | 0
COc1ccc(CN(C)C[C@@H]2OCc3cnnn3CCCC(=O)N([C@H](C)CO)C[C@H]2C)cc1 | ? | 0 | 0 | 0 | 0 | 0
COc1ccc(-c2nc(CSCC(=O)N3CCN(c4cc(Cl)ccc4C)CC3)c(C)o2)cc1 | 18µM | 0 | - | - | - | -
Nc1ccncc1N | 0 | 0 | 0 | ? | 0 | 20.6µM
Cc1ccc2nsnc2c1NC(=O)c1ccc([N+](=O)[O-])o1 | ? | 0 | ? | ? | 0 | 4.11µM
Cc1ccc(S(=O)(=O)CCc2nnc(NC(=O)CCl)s2)cc1C | 0 | 0 | 15µM | 0 | ? | ?
Cc1cc(Br)ccc1NC(=O)c1ccccc1-c1ccccc1 | 0 | 0 | 0 | 13µM | 0 | 0
N=c1n(CCN2CCCCC2)c2ccccc2n1CC(=O)c1cccc([N+](=O)[O-])c1 | ? | 12.6µM | 0 | 0 | 0 | ?
COc1ccc(OC)c(CCNC(=O)Cn2ncc3c([nH]c4ccccc43)c2=O)c1 | 0 | 0 | - | 0 | - | 0
CCOC(=O)[C@]12CCCC=C1N(Cc1ccc3c(c1)OCO3)C(=O)[C@H](CC(=O)NCCC(C)C)C2 | - | - | 0 | 0 | 0 | 0
CCCn1c(=O)n(C)c(=O)c2c(SCC(=O)Nc3cc(C)on3)nc(C(C)(C)C)nc21 | 18µM | 0 | 0 | 0 | 0 | ?
CCOC(=O)c1sc2ccccc2c1S(=O)(=O)Nc1c(C)cccc1C | ? | 0 | - | 0 | - | 0
